We go through 95 compounds from PubChem BioAssay AID1671202 (University of Kansas High Throughput Screening Laboratory, 2021).

Values joined by “and” are separate entries in the source; they are usually repeats but may differ in a detail not shown here. Equal values may be shown once. Screen size: about 190,000 compounds; about 6,900 (3.6%) were called active. Cut-off read from the data, not from the text of the source: active = inhibition above about 50%; inactive = the rest. Many of the other results were omitted from the sample, so actives are more common in it than they were. A structure can be active in one record and inactive in another.

Sequence of Huntingtin (Homo sapiens) (P42858 whole entry, looked up, stated change not applied): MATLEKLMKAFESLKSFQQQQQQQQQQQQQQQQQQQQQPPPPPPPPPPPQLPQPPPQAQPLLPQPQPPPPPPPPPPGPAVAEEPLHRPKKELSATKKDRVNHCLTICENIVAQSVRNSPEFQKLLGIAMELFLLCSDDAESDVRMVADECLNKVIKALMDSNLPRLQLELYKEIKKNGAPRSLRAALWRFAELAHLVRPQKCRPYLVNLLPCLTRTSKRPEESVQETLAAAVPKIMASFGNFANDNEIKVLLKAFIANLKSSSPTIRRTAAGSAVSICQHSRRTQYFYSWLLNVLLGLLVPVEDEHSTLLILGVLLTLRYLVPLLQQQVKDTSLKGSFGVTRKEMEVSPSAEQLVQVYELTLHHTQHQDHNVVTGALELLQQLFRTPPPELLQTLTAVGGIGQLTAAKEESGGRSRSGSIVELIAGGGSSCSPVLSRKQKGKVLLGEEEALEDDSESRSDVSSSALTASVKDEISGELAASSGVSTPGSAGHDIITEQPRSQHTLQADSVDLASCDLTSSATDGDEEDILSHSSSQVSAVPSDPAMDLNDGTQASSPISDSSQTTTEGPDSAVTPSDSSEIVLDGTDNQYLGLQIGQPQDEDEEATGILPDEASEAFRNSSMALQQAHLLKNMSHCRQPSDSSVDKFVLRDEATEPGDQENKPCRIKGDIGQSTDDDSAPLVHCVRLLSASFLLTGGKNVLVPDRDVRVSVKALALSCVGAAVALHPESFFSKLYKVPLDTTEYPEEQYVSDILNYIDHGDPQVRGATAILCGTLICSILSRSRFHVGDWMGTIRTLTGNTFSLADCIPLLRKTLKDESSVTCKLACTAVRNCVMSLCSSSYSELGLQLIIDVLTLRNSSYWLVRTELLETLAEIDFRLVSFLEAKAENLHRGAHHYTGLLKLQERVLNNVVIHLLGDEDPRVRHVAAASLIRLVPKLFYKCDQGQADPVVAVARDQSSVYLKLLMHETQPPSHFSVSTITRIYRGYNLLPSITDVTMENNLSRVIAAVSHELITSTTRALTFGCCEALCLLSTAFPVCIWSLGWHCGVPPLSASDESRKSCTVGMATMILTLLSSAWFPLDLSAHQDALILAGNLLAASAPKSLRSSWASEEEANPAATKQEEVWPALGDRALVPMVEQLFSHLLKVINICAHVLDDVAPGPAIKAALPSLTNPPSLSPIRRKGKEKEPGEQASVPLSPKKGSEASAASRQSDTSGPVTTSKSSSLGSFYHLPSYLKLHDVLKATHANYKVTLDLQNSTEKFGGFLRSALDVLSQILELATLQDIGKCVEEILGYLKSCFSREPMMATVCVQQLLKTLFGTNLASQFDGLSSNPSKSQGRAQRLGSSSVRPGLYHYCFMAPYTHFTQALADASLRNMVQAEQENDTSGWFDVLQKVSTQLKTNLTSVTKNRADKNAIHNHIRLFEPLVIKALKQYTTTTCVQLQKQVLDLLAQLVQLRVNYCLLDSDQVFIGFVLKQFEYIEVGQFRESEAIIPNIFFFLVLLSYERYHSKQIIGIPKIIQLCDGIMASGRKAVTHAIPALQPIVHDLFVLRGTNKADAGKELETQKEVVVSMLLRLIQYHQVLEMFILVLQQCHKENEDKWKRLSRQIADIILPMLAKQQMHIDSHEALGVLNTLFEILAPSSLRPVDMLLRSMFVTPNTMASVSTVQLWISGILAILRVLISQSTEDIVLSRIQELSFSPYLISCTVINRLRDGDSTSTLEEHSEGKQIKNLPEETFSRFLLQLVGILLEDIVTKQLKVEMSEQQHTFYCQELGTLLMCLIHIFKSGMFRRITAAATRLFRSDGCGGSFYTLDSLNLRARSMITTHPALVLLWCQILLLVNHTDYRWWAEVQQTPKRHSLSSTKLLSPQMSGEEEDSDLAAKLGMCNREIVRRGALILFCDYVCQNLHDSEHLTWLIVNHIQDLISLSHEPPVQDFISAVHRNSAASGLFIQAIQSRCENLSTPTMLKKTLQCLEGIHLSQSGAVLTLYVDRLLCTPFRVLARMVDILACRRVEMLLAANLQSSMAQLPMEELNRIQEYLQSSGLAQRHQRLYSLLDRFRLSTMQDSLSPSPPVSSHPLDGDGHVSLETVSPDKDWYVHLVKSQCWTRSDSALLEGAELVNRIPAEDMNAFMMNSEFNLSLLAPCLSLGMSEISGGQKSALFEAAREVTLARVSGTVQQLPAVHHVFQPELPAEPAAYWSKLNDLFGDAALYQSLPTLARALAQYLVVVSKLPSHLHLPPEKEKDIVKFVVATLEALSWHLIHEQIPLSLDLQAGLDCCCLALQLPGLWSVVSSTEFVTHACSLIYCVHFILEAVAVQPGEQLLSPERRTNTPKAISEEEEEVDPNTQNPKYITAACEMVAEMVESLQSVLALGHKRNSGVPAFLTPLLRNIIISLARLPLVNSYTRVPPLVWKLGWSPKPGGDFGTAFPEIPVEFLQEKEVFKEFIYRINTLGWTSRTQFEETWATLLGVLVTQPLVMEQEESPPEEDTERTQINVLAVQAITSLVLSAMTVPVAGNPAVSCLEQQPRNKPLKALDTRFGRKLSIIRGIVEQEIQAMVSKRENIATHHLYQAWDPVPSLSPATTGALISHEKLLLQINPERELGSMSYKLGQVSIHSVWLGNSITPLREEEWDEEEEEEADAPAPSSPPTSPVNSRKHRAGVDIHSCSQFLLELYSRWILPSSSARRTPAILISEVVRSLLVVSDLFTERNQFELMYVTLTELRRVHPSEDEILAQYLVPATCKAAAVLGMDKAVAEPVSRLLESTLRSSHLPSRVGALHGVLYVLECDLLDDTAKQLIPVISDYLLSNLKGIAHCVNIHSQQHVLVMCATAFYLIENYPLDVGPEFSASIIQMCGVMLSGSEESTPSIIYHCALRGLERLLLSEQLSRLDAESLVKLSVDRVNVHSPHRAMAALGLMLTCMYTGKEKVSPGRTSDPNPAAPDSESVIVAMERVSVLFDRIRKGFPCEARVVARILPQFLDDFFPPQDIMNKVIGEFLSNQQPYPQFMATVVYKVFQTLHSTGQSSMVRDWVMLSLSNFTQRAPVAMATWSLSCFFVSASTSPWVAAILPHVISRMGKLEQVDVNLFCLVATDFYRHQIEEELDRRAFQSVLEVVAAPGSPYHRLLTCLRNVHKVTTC

This assay has as its target Huntingtin (Homo sapiens) (UniProt P42858). As to the kind of experiment: mutant huntingtin-calmodulin interaction inhibitors – biochemical, AlphaScreen, primary screen (AID 1671202).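 For inhibition: 0% = both proteins with DMSO and 100% = one protein alone.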 As to conditions: AlphaScreen His-mHTT/GST-CaM binding, luminescence; at 15 µM, stronger effect = higher value. For orientation: Alpha assays give light when donor and acceptor beads are brought close together.
The term inhibition denotes the relative decrease from the control value, in per cent. With `CN(C)CCNC(=O)c1cc2n(n1)CCCN(Cc1cccc(F)c1)C2=O`, the inhibition was -3.78% (inactive).

Consider `C[C@H]1COc2cc(N3CCSCC3)ccc2S(=O)(=O)N1`, for which the inhibition was -12% (inactive).

Turning to `Cc1ccnc(NC(=O)c2c(O)c3cccc4c3n(c2=O)CCC4)c1`, the inhibition was 4% (inactive).

On to `Cc1ccccc1-n1cnc(C(=O)NCCC(C)C)n1`, for which the inhibition is -3% (inactive).

Take `CC(=O)NCCN1C(=O)C(=O)C(=C(O)c2ccc(Cl)cc2)C1c1ccc(Br)cc1` (stereo not given): the inhibition was -0.6% (inactive).

For `Cc1cc(C)nc(NC(=O)c2cccc(F)c2)c1`, the inhibition is -6.5% (inactive).

With `Cc1ccc(C2=CC(c3ccc(Br)cc3)n3ncnc3N2)cc1` (stereo not given), the inhibition was 7% (inactive).

Take `Cc1ccc(C2=CC(c3ccc(C)cc3)n3nc(CCCO)nc3N2)cc1` (stereo not given): the inhibition is 24% (inactive).

Regarding `Cc1nc(-n2cccc2)sc1C(=O)NCc1cc(-c2ccco2)on1`, the inhibition was -1.3% (inactive).

Regarding `O=C(Nc1cccc(NC(=O)c2ccccc2Cl)c1)c1ccccc1Cl`, the inhibition is 1% (inactive).

Consider `Cc1cccc(C2C3=C(CCCC3=O)N=C3c4ccccc4C(=O)C32)c1` (stereo not given), for which the inhibition was 8% (inactive).

Regarding `O=C(Nc1ccc(Cl)cc1)c1cc2n(n1)C(C(F)(F)F)CC(c1cccs1)N2` (stereo not given), the inhibition was -2% (inactive).

With `CCCN1CCn2cc(C(=O)NCc3cccc(OC)c3)nc2C1`, the inhibition is 4.35% (inactive).

As to `Cc1n[nH]c(=O)nc1N/N=C/c1cccs1`, the inhibition entry was “active”.

Turning to `Cc1cccc(CSC2=NCCN2C(=O)Cc2ccc(F)cc2)c1`, the inhibition was -24% (inactive).

Turning to `O=C(Cc1csc(NC(=O)C2CCCC2)n1)Nc1ccc2c(c1)Cc1ccccc1-2`, the inhibition is -7.6% (inactive).

Take `O=[N+]([O-])C(=C1SCCS1)C(=C(Cl)Cl)N1CCCC1`: the inhibition was 62% (active).

Take `CCN(Cc1ccccc1)C(=O)c1ccccc1Cl`: the inhibition is -7.8% (inactive).

In the case of `COCCCNC(=O)c1ccc2c(c1)ncn2-c1ccc(F)c(F)c1`, the inhibition was 9% (inactive).

`COc1ccc(-c2coc3c4c(ccc3c2=O)OCN(CC(C)C)C4)cc1`: the inhibition was -3.5% (inactive).

For `O=C(c1ccc(F)cc1)N1CCC(n2nc(-c3ccsc3)ccc2=O)CC1`, the inhibition was 93.2% (active).

In the case of `COc1cccc(C=C2Oc3c(ccc4c3CN(Cc3cc(OC)c(OC)c(OC)c3)CO4)C2=O)c1`, the inhibition was 56.5% (active).

For the compound `Cc1nc2n(n1)C(c1ccc(Cl)cc1)C=C(c1ccc(Cl)cc1)N2` (stereo not given), the inhibition was 31% (inactive).

As to `CC(C)C[C@@H](COc1ccccc1)N1CCN(CC(C)C)CCC1=O`, the inhibition was 5.6% (inactive).

With `COc1ccccc1NC(=O)C(CCS(C)(=O)=O)NC(C)=O` (stereo not given), the inhibition is 0% (inactive).

Take `N#C/C(=C\c1ccccc1F)c1nc(-c2cccc([N+](=O)[O-])c2)cs1`: the inhibition was 5.7% (inactive).

As to `Cc1cc2c(N3CCCC(C(=O)Nc4cccc(F)c4)C3)nccc2s1` (stereo not given), the inhibition was -8.41% (inactive).

Consider `Cc1cc(C)c(NC(=O)CNC(C)(C)C)c(C)c1`, for which the inhibition is -2.1% (inactive).

As to `CC1CCCN(c2ccc(-c3noc(CN(C)C4CCCCC4)n3)cn2)C1` (stereo not given), the inhibition was 10% (inactive).

On to `CCc1cccc(NS(=O)(=O)c2ccccc2[N+](=O)[O-])c1`, for which the inhibition was 10.6% (inactive).

In the case of `CC(=O)Nc1nc(C)c(-c2csc(Nc3ccc(S(N)(=O)=O)cc3)n2)s1`, the inhibition was 52.1% (active).

In the case of `Cc1cccc(-c2cc(C3CCN(S(=O)(=O)c4ccc(C#N)cc4)CC3)[nH]n2)c1`, the inhibition was 9.71% (inactive).

Consider `CC1C(=O)N(Cc2cn(Cc3ccco3)nn2)CCS(=O)(=O)N1Cc1ccc(-c2cccc(CO)c2)cc1` (stereo not given), for which the inhibition is 30% (inactive).

In the case of `O=[N+]([O-])c1ccccc1/C=C/CN1CCC(O)CC1`, the inhibition is -1.3% (inactive).

Regarding `COCOCCn1cc(CN2CCS(=O)(=O)N(Cc3ccc(-c4cccc(N(C)C)c4)cc3)C(CC(C)C)C2=O)nn1` (stereo not given), the inhibition was 65.8% (active).

As for `O=C(Cc1ccccc1)NC(c1ccc(Cl)cc1)c1ccc2cccnc2c1O` (stereo not given), the inhibition was 99% (active).

As to `CC(C)Cn1cc2c3c(cccc31)CN(C(=O)Nc1ccc(F)cc1)CC2`, the inhibition was 0.25% (inactive).

As for `COc1cc(CN2CCC(O)CC2)ccc1OCc1ccccc1`, the inhibition was -5.7% (inactive).

With `COc1cc(C(CCN2CCN(c3ccccc3)CC2)c2c(OC)cc(OC)c3ccc(=O)oc23)cc(OC)c1OC` (stereo not given), the inhibition was 89.6% (active).

For the compound `CC1=C/C(=N\Oc2ccc3noc4c3c2C(=O)c2ccccc2-4)C(C(C)C)=CC1=O`, the inhibition entry was “active”.

Consider `CCOC(CNC(=O)c1ccc2c(c1)nc(C)n2-c1cc(Cl)ccc1OC)OCC`, for which the inhibition was 52% (active).

On to `Clc1ccccc1C1CC(c2ccccc2)n2ncnc2N1` (stereo not given), for which the inhibition is 3.6% (inactive).

For `O=C1/C(=C/c2cccs2)CC2CC1C/C(=C\c1cccs1)C2=O`, the inhibition was 31% (inactive).

On to `COc1cccc(N2C(=O)C3CCCN3C2c2ccc(F)cc2)c1` (stereo not given), for which the inhibition was 5.08% (inactive).

For the compound `O=C(Nc1cc(F)ccc1F)C(c1ccccc1)n1cccc1` (stereo not given), the inhibition was 42.3% (inactive).

As to `CCCCN1C[C@H](c2ccc(Br)cc2)[C@@H](CC(=O)Nc2ccc(Br)cc2)C1=O`, the inhibition was 96.5% (active).

For `Cc1nc(-c2ccccc2)sc1C(=O)NCCOc1ccc(-c2cccs2)nn1`, the inhibition was 6% (inactive).

Regarding `COc1ccc(OC)c(Nc2ncc3c(n2)CCN(Cc2ccccc2)C3)c1`, the inhibition was 10.5% (inactive).

As for `CCc1nc2c(NC(=O)Nc3cccc(C)c3)cccn2n1`, the inhibition is -3.6% (inactive).

Take `O=C(Nc1ccc2c(c1)OCCO2)C1CCc2sc(C(=O)N3CCCC3)cc2C1` (stereo not given): the inhibition was 12.3% (inactive).

As for `CCC(=O)NCc1csc(C2CCCN(C(=O)C(C)(C)C)C2)n1` (stereo not given), the inhibition was 1.52% (inactive).

Turning to `Cc1ccc(N2CC(c3nnc(NC(=O)CCc4ccccc4)o3)CC2=O)cc1` (stereo not given), the inhibition is 0.32% (inactive).

Take `Cc1cc(C)c(Cc2c(C)nc3c(C(=O)NC4CCCC4)cnn3c2C)c(C)c1`: the inhibition was -6% (inactive).

With `COc1cc(OC)c(OC)cc1CN1CCN(Cc2ccc3c(c2)OCO3)CC1`, the inhibition was 2.4% (inactive).

On to `CCN1CCC2(CC1)N=C(c1ccccc1O)CC(c1ccc(C)cc1)N2` (stereo not given), for which the inhibition was 51.5% (active).

Regarding `CC(=O)NC(=Nc1nc(C)cc(C)n1)Nc1cccc(C)c1C`, the inhibition was 0% (inactive).

As to `CCOc1cc(/C=C2\C(=O)NC(=O)N(c3ccc(F)cc3)C2=O)ccc1O`, the inhibition is 5% (inactive).

Take `COc1cccc(OC)c1C(=O)Nc1sc2c(c1C(N)=O)CCCC2`: the inhibition is 25.3% (inactive).

With `O=C(Cc1cccs1)Nc1nnc(C2CC(=O)N(c3ccc(Cl)cc3)C2)o1` (stereo not given), the inhibition is 95.7% (active).

`COc1ccccc1N1CCN(Cc2cc(OC)c3c(c2)OCO3)CC1`: the inhibition was 4.1% (inactive).

For `Cc1ccc(S(=O)(=O)Nc2ccccc2C(=O)NN)cc1`, the inhibition is 5.3% (inactive).

Take `Cc1cc(C)c(S(=O)(=O)N2CCCC2C(=O)NCCc2csc(C)n2)c(C)c1` (stereo not given): the inhibition is -2.4% (inactive).

With `Cc1cccc(NC(=O)c2ccc(F)c(S(=O)(=O)N3CCc4ccccc43)c2)c1`, the inhibition was -8% (inactive).

As to `COc1cc(OC)c2c(c1C(CCN1CCCCC1)c1ccc(N(C)C)cc1)OC(=O)CC2c1ccc(N(C)C)cc1` (stereo not given), the inhibition is 76.8% (active).

Regarding `COc1cc(/C=C(\C#N)c2nc3ccc(C)cc3[nH]2)c(Br)cc1O`, the inhibition is 47.5% (inactive) and 79% (active).

Regarding `CC(C)C1(CCN(Cc2ccc3c(c2)OCO3)C(=O)c2ccco2)CCOC(C)(C)C1` (stereo not given), the inhibition is -2.26% (inactive).

Take `N#Cc1ccc(C(=O)N2CCCC2c2nc(-c3cccc(C(F)(F)F)c3)no2)cc1` (stereo not given): the inhibition was 2.8% (inactive).

Take `COc1cccc(CNC(=O)N2CCCC3(C2)Nc2cccnc2NC3=NC2CCCC2)c1` (stereo not given): the inhibition was 1.31% (inactive).

For the compound `CCC1CO/C(=C(\C(=C(Cl)Cl)N2CCOCC2)[N+](=O)[O-])N1` (stereo not given), the inhibition is -5% (inactive).

Take `Cc1ccccc1N1CCN(C(=O)Cc2cn(C)c3ncccc23)CC1`: the inhibition is 10.1% (inactive).

For the compound `COc1ccc(C(=O)N2CCN(c3ccc(Cl)cc3[N+](=O)[O-])CC2)cc1Br`, the inhibition was 14.9% (inactive).

For `CN(C)CCn1c2c(c(SCC(=O)Nc3ccccc3C(F)(F)F)nc1=O)CCC2`, the inhibition was 0% (inactive).

Take `C=CCn1c(-c2ccccc2)csc1=Nc1ccc(O)cc1`: the inhibition was 69% (active).

Regarding `COc1ccc(NCc2ccc(OC)c(C)c2)cc1`, the inhibition is 52% (active).

For the compound `O=C(Cc1ccccc1Cl)NCC1CCN(c2cc(-c3ccncc3)[nH]n2)CC1`, the inhibition is -5.18% (inactive).

As to `CC(C)Oc1ccc(C(=O)N2CCN(Cc3nc(-c4ccco4)cs3)CC2)cc1`, the inhibition is 9.1% (inactive).

As for `CCOc1ccc(C(=O)Nc2ccccc2I)cc1[N+](=O)[O-]`, the inhibition is 4.6% (inactive).

Regarding `Cc1ccc(C(=O)N2CCC(n3cnnc3-c3ccccc3)C2)cn1` (stereo not given), the inhibition is -1.7% (inactive).

As for `O=C(c1ccc(F)cc1)N1CCC(c2nc(-c3ccccc3)n[nH]2)CC1`, the inhibition was 12.2% (inactive).

In the case of `Fc1cnc(N2CCOCC2)nc1NCc1ccccc1`, the inhibition is 0.7% (inactive).

Take `CC(C(=O)Nc1ccc(Cl)c(C(F)(F)F)c1)N1C(=O)c2ccccc2C1=O` (stereo not given): the inhibition is 24% (inactive).

As for `COc1ccccc1C(=O)N1CCc2nc(-c3ccc(Cl)cc3)ncc2C1`, the inhibition was 9.54% (inactive).

Take `CCOC(=O)C1CCc2sc(NC(=O)Cn3nc(C)cc3C)nc21` (stereo not given): the inhibition is -9.9% (inactive).

Turning to `CCN(CC)CCC(c1ccc2c(c1)OCO2)c1c(OC)cc(OC)c2c(-c3ccccc3)cc(=O)oc12` (stereo not given), the inhibition is 101% (active).

Take `COc1ccc(C2CC(c3ccccc3)=NN2C(=O)c2ccc(Br)o2)cc1` (stereo not given): the inhibition was -1% (inactive).

Turning to `CC(C)(C)c1ccc(C(=O)Nc2nc3ccc(S(C)(=O)=O)cc3s2)cc1`, the inhibition is -2% (inactive).

For `N#CC1=C(N)Oc2n[nH]c(-c3ccccc3)c2C1c1ccc(F)c(Br)c1` (stereo not given), the inhibition is 20% (inactive).

Regarding `Cc1cc(C(=O)NCCCn2ccnc2)ccc1[N+](=O)[O-]`, the inhibition was -2.3% (inactive).

With `CC1=NOC(=O)/C1=C/c1ccc(-c2cc(Cl)ccc2Cl)o1`, the inhibition was -2% (inactive).

Consider `Cn1nc(COc2ccccc2)c2c1CCN(C(=O)c1ccoc1)C2`, for which the inhibition is 3.9% (inactive).

With `COc1ccc(NC(=O)N2CC3CC(NS(=O)(=O)c4cccs4)C2C3)c(OC)c1` (stereo not given), the inhibition was 9.02% (inactive).

With `CCCNc1cc(N2CCCC(CCC(=O)Nc3cccc(C)c3C)C2)ncn1` (stereo not given), the inhibition was -0.7% (inactive).

Turning to `COc1ccc(C(=O)N2CCCCC2CCN2CCCC2)cn1` (stereo not given), the inhibition is 6.78% (inactive).

For the compound `O=S1(=O)CC(N2CCN(Cc3ccccc3F)CC2)CN1Cc1cn(Cc2cccc(C(F)(F)F)c2)nn1` (stereo not given), the inhibition was 6.8% (inactive).

As to `c1csc(CN2CCN(c3cnn4cnnc4c3)CC2)c1`, the inhibition was 0.4% (inactive).
